Laboratory results published in ChEMBL document CHEMBL4513216, “Probing the Open Global Health Chemical Diversity Library for Multistage-Active Starting Points for Next-Generation Antimalarials” (ACS Infect Dis, 2020).
Out of some 65,000 compounds screened, about 2,100 (3.2%) showed an effect of 50% or more. The median lay at about -52%. The entries come from a sample that favours strong results as a whole.

tested on: Plasmodium falciparum; test: Screen against P. falciparum Asexual Blood Stage (ABS), at 5uM; assay type: functional, Dd2; conditions: tested at 5 uM

Structure (SMILES) | INHIBITION [%]
Cc1cc(C)c2cc(CNCc3ccco3)c3nn(C)c(=O)n3c2c1 | 75.5
CNC(=O)[C@@]12CCO[C@@H]1CCN(Cc1c(C)noc1C)C2 | -74.2
CNC(=O)CN1CCO[C@H]2CN(C(=O)c3ccncc3F)C[C@H]21 | -74.6
Cc1noc(C)c1CN1C(=O)[C@@H]2CC[C@H]1CN(Cc1cscn1)C2 | -41.1
COc1ccccc1CC(=O)N(CCN1CCOCC1)Cc1ccco1 | -29.3
CC(O)CN1CCC(CN(C)Cc2cc(F)cc3cccnc23)CC1 (centres undefined) | 87.2
CCc1ccc(CN(C)c2ccc(-c3nc(COC)no3)cn2)nc1 | 78.4
Fc1ccc2[nH]c(C3CCCN3Cc3c[nH]cn3)nc2c1 (centres undefined) | 81
NC(=O)C1(Cc2ccc(-c3ccccc3)cc2)CCNC1 (centres undefined) | 92.7
Cc1nc(CN2CCOC3(CCCC3)C2)oc1C | -101
Cc1cc(CN2C[C@@H]3CCCO[C@@H]3[C@H](NS(C)(=O)=O)C2)no1 | -28.3
CO[C@@H]1CCN(C2CCOCC2)C[C@@H]1Cc1ccccc1 | 80.8
O=C(N1CCCC1)C1(Cc2ccc(-c3cccs3)cc2)CCNC1 (centres undefined) | 84.5
Cn1cc(CN2CCN(CC3(c4ccccc4)CC3)CC2)cn1 | 78.9
COCCNC(=O)C[C@@H]1COC[C@H]2CN(Cc3cccnc3)C[C@@H]12 | -103
Cn1cc(CN2CCCC(CCc3ccc(F)c(F)c3)C2)cn1 (centres undefined) | 71.2
c1cncc(OC[C@]23COC[C@H]2CN(C2CCOCC2)C3)c1 | -10.4
COCCN1C[C@@H]2[C@@H](OC)CCN(C(=O)Cc3ccccc3)[C@@H]2C1 | -25
C=Cc1cccc(CN2C[C@@H](CN(C)CC)[C@@H](CO)C2)c1 | 87.6
Cc1nc(CN2CCN(C(=O)COc3c(C)ccc(C)c3C)CC2)no1 | -66.3
CO[C@@H]1CN(Cc2scnc2C)[C@@H]2CCCO[C@@H]21 | -39.6
COc1ccc(CN2C[C@H]3C[C@H](CN(C)C)O[C@H]3C2)cc1 | 79.6
Cn1cc(N2C(=O)CC[C@@H]3[C@H]2CCN3Cc2ccncc2)cn1 | -123
CCOCC(O)CN1CCN(C(=O)Cc2ccc(C)nc2)CC1 (centres undefined) | -7.76
Fc1ccc(C2(CNC3=NCCN3)CCCC2)cc1 | 83.5
O=C1N(CCCc2ccccc2)CCCC1(O)CNCC1CCCCC1 (centres undefined) | 72.4

Structure (SMILES) | INHIBITION [%]
O[C@@H]1C[C@H]2CN(Cc3ccsc3)[C@@H](Cc3ccccc3)CN2C1 | 71.6
CN1CCOC(CN(C(=O)CN2CCCC2=O)c2nccs2)C1 (centres undefined) | -55.7
CCOc1ccc(CN2CCCC(c3cc4ncccc4[nH]3)C2)cc1 (centres undefined) | 85
Cn1ccnc1CN1CC[C@H]2CO[C@H](CNc3ncccn3)[C@H]2C1 | -52.6
Cc1cccc(CN2CC[C@H]3[C@@H]2CC(=O)N3CC2CC2)n1 | -122
O=C(C[C@@H]1COC[C@H]2CN(Cc3cccnc3)C[C@@H]12)N1CCCC1 | -133
O=C(NC[C@H]1C[C@@H]2CCN1C[C@@H]2CN1CCCC1)c1ccco1 | -62.4
CCN1C[C@H]2[C@@H](C1)N(c1ncc(F)cn1)CC[C@H]2OC | 35.7
Fc1ccc(Cc2cnc(C3CCCN3)cn2)cc1 (centres undefined) | 45.6
Cc1nc(C2(NCc3cc(C#N)ccc3F)CCCCC2)no1 | -10.8
COc1cccc([C@@H]2CCN(Cc3[nH]nc(C)c3Cl)C[C@H]2O)c1 | -12.4
Cc1noc(C)c1CN1CCO[C@H]2CN(Cc3cnn(C)c3)C[C@H]21 | 13.9
N#Cc1cccc(N2CCOC3(CNCCOC3)C2)n1 (centres undefined) | 17
CC(C)NC1CC2(CCNCC2)c2cc(F)ccc21 (centres undefined) | 11.4
CCOCCN1C[C@H](C(=O)Nc2cccnc2)[C@@H]2CCO[C@@H]2C1 | -9.46
CN(C)Cc1cncc2c1CCN(Cc1ccoc1)C2 | -67.1
Fc1ccc2c(c1)C1(CCNCC1)CC2OCC1CC1 (centres undefined) | 70.1
Cc1nc(C2(NCC(=O)NC(=O)NCC(F)(F)F)CCCCC2)no1 | -29.3
Cc1ccc(N2CCO[C@H]3CN(Cc4ccc(F)cc4)C[C@H]32)nn1 | -3.71
COc1ccc(-c2ccccc2CCN)c(OC)c1OC | 81.8
Cc1cn2c(n1)C(CNCC1=Cc3ccccc3OC1)CCC2 (centres undefined) | 79
Cc1noc(C)c1CN1CCCC2(CCN(C(=O)C3CC3)C2)C1 (centres undefined) | 12.9
CCOCC(O)CN1CCN(C(=O)Cc2cccc(Cl)c2)CC1 (centres undefined) | -87.1
CCc1noc(CC)c1CC(=O)N1CCN(C(C#N)C(C)C)CC1 (centres undefined) | -154
c1cnc(Nc2ccc(C3CCCCN3)cn2)cn1 (centres undefined) | 13.6
O=C(c1cn(Cc2ccccc2)c2ncccc12)N1CCCCC1 | -11.9

Structure (SMILES) | INHIBITION [%]
c1cncc(-c2ccc3c(c2)CCC32CCNCC2)c1 | 86.9
CN1CCN2C(=O)N(C3CCOCC3)C[C@H]2C1 | -99.7
Cn1cc(CN2CC[C@H]3[C@H]2CC(=O)N3Cc2ccncc2)cn1 | -2.65
Cc1cc(C(C)NCCN2CCC(N(C)C)CC2)c(C)s1 (centres undefined) | 81.6
c1ccc2sc(N3CCCN(c4ncnc5c4CCNC5)CC3)nc2c1 | 85.2
O=C1N(Cc2ccccn2)C[C@H]2CN(C3CCC3)CCN12 | -13.7
CCCSCC(=O)N1C[C@@H]2CC[C@H]1CN(Cc1cccnc1)C2 | -60
CC[C@H]1CN2CC[C@H]1C[C@@H]2CNC(=O)Nc1cccc(C#N)c1 | -82.6
O=C(CC1CCCC1)N1C[C@@H]2C[C@@H]1CN2 | -57.9
Cc1noc(C)c1CN1C[C@@H]2COC[C@H](C(=O)N3CCCO3)[C@@H]2C1 | -23.5
CN(C)C[C@@H]1CN(C2CCN(c3ccccc3Cl)CC2)C[C@@H]1CO | 74
CCN(C)S(=O)(=O)NCC1CCCN(Cc2ccccc2F)C1 (centres undefined) | 74.5
CCN(CC)Cc1ccccc1NC(=O)N(C)Cc1ccccc1O | 85
CCN1CCC2(COCc3cnc(-c4cccnc4)nc32)C1 (centres undefined) | -76.4
COc1ccccc1OCCN(C)c1cc(C)nc(N)n1 | 70.2
Cc1cc(N2CCCC(c3[nH]ncc3Cc3ccccc3)C2)nc(N)n1 (centres undefined) | 73.6
COc1ccc(CNC(C)c2ccccc2Cl)c(OC)c1OC (centres undefined) | 75.6
COc1ccc(CN2C[C@H]3CN(c4cncnc4)C(=O)[C@H]3C2)cc1 | -49.1
COC[C@]12COC[C@H]1CN(Cc1ccc3ccccc3n1)C2 | -29.2
OC(CNC1CCSCC1)c1cccc(OCc2ccccc2)c1 (centres undefined) | 74.4
CC(C)NC(=O)N1CCOC2(CCCNC2)C1 (centres undefined) | -67.8
CN(C)C(=O)[C@H]1C[C@H]2OCC[C@H]2N(Cc2ccccn2)C1 | -13.3
CCN(CC)CCN(C)c1nc(-c2ccc(Cl)cc2)nc2c1CNC2 | 88.3
Fc1cccc(F)c1Cn1c(C2CCNCC2)cc2cccnc21 | 80.6
CN1CCN([C@H]2COC[C@@H]3CN(Cc4cccnc4)C[C@@H]32)CC1 | -11.2
Cc1cc(C)nc(-n2nc(C)c3c2NC(=O)CSC3c2cnn(C)c2)n1 (centres undefined) | -48.5

Structure (SMILES) | INHIBITION [%]
O=C([C@H]1C[C@H]2OCC[C@H]2N(Cc2cccnc2)C1)N1CCCCO1 | -141
Cc1nn(C2CCCC2)c2c1C(c1ccc3c(c1)OCO3)SCC(=O)N2 (centres undefined) | 6.36
O=C(C1CC=CC1)N1CCC2(CC1)OCCO2 | -69.1
O=C(Nc1cccnc1)[C@H]1CN(C2CCCC2)C[C@H]2OCC[C@@H]12 | -39.7
CCC(CC)(CN)NC(C)c1ccccc1 (centres undefined) | 83.4
CC(Cn1ccnc1)NCc1ccc2nonc2c1 (centres undefined) | -108
CN(Cc1nccs1)c1nc(-c2ccccn2)nc2c1CCNCC2 | 83.7
Cc1nc(=O)c(CC(=O)N2C[C@H]3CC[C@@H](C2)N(CC2CCC2)C3)c(C)[nH]1 | -89.5
Cc1cc(C)n(C2CN(CC(O)c3cc(F)ccc3F)C2)n1 (centres undefined) | 84.7
Cc1ccc(N2CCO[C@H]3CN(Cc4cnn(C)c4)C[C@H]32)nn1 | 7.68
COc1cccc([C@@H]2CCN(Cc3cccc(C)n3)C[C@H]2O)c1 | -29.5
Cc1cccc(Nc2cccc(C3CCCN(Cc4ncc[nH]4)C3)n2)n1 (centres undefined) | 89.4
CCc1ncc(CN2C[C@@H]3CC[C@H]2CN(C(=O)C2CCC2)C3)cn1 | -85.5
CN1CCN(S(=O)(=O)c2cccc(F)c2)Cc2cccnc21 | -37.8
CC(C)N1CCC2(CCN(C(=O)c3cccnc3)CC2)C1 | 5.83
O=C(c1ccnnc1)N1CCN2C[C@H](Oc3cccnc3)C[C@H]2C1 | 5.43
COCCN1C(=O)CC[C@@H]2[C@@H]1CCN2Cc1c(C)noc1C | -35.6
c1cnc(NC[C@H]2OC[C@@H]3CCN(Cc4nccs4)C[C@@H]32)nc1 | -52.4
Cc1nc(CN2C[C@@H]3OCCN(c4ncc(F)cn4)[C@@H]3C2)cs1 | 52
CN(C)[C@H]1CCCCN(C(=O)c2cccc(-c3cccc(F)c3)c2)C1 | 73.3
CCN(CC)C(=O)C1CCC2(CCNCC2)CO1 (centres undefined) | -31.8
Cc1nn(CCNC(C)Cn2cncn2)c(C)c1Cl (centres undefined) | -44.7
CCN1CCC(CNCc2cc(C)ccc2OC)C1 (centres undefined) | 82.7
CN1CCC(N(Cc2ccco2)S(=O)(=O)c2ccc(Br)cc2Cl)CC1 | 74.7
CC1COC2(CCN(C(=O)c3ncoc3C(C)C)CC2)O1 (centres undefined) | -69.9
Cn1cc(CN2C[C@H]3CN(c4cncnc4)C(=O)[C@H]3C2)cn1 | -44.8
